Source: PubChem (National Center for Advancing Translational Sciences (NCATS))
Rows were chosen to be rich in hits. Some 10% of all compounds tested hit in one or more screens of this group.
hNpr1 antagonist – blocks ANP-stimulated signaling of human Npr1 receptor | P16066 | HEK293 hNpr1 GloSensor cGMP, ANP-stimulated luminescence | Potency, µM (titrated, usually from 46.3 µM), without a hit: at the highest dose activity change, negative = inhibition, actives largely listed as inhibitors | actives 1.6% (n = 76,000); calls by dose curve; also: nearly all actives have a fitted effect of over 60% in size
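HEK293 cells stably expressing human Npr1 and cGMP GloSensor pGS-40F, loaded 2 h with 2% GloSensor reagent, given compound 30 min at room temperature. Luminescence read before and 20 min after 0.1 nM hNppA.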
HEK293 tox – kills HEK 293 cells | HEK 293 viability, ATP luminescence (CellTiter-Glo), 48-72 h | Potency, µM (top dose mostly 115 µM), inactives show at the top dose activity change, negative = cytotoxicity, actives largely listed as inhibitors | actives 6.6% (n = 94,000); also: nearly all actives have a fitted effect of over 60% in size
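Viability of HEK 293 cells, plated at 250 cells/well, was judged by cellular ATP after compound treatment for 48 or 72 hr. Luminescence was imaged 10 min after CellTiter-Glo addition at room temperature.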
FLuc inh – Photinus pyralis luciferase inhibition; P08659; purified P. pyralis luciferase, luminescence, biochemical; Potency, µM (doses to about 115 µM), most hits filed as inhibitors; actives 2.5% (n = 76,000); AID 1347043; also: nearly all actives have a fitted effect of over 65% in size
Target sequence (P08659 whole entry, looked up): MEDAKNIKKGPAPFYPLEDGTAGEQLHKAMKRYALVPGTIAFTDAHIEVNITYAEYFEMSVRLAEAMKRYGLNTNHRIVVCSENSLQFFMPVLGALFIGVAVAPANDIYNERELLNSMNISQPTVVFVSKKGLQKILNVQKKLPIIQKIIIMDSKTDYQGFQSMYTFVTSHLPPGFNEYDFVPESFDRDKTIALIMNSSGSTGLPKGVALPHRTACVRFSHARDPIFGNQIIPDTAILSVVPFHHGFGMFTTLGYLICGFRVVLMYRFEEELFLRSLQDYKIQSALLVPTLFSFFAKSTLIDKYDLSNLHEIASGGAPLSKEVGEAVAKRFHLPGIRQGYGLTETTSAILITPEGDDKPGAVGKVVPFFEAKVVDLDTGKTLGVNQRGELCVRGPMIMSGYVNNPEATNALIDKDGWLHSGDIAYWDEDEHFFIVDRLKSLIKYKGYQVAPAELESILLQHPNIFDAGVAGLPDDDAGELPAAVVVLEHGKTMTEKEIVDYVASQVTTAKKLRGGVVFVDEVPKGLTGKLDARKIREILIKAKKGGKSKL
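Biochemical qHTS: compound (6-point titration) added to 10uM D-luciferin plus 10uM ATP in Tris acetate pH 7.5 buffer with Mg, Tween-20 and BSA, then purified enzyme at 10nM; light output imaged.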
NIH3T3 tox – NIH 3T3 cell cytotoxicity. NIH 3T3 viability, CellTiter-Glo ATP luminescence, 48-72 h. Potency, µM (series often up to 96.7 µM), without a hit: top-dose activity change, negative = cytotoxicity, hits mostly inhibitors. actives 4.3% (n = 94,000). AID 1345082; also: nearly all actives have a fitted effect of over 55% in size
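ATP-dependent luminescence (CellTiter-Glo) served as the viability signal for NIH 3T3 cells treated with compound for 48 or 72 hr at 37 °C.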
GPT2 inhibitor – blocks human glutamate pyruvate transaminase 2; actives 0.25% (n = 100,000); AID 1671188; Q8TD30; Recombinant GPT2, coupled pyruvate oxidase/HRP Amplex Red fluorescence; Potency, µM (series often up to 57.7 µM), inactives show top-dose activity change, negative = inhibition, hits mostly inhibitors; also: nearly all actives have a fitted effect of over 60% in size
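Fluorescence of coupled pyruvate oxidase/HRP/Amplex Red system (50uM Amplex, 30 min, dark) reports pyruvate formed by GPT2. Enzyme reaction: 10ng/uL GPT2, 2mM L-alanine, 250uM a-KG, 30 min room temperature, pH 7.5; 50uM AOA control.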
The depositor's hits bear a star; i = inactive; ? = inconclusive; / = not tested or not shown; [ ] = dose if it differs, or a comment. Unless noted, calls follow the shape of the dose curve; as a rule, active = well fitted curve in the direction sought with a large enough effect; inconclusive = small, poorly fitted or top-dose-only effect, or another doubt; inactive = no such curve, though single readings can be large; an effect the other way counts as inactive or inconclusive. % is scaled to controls: 0 for no effect and ±100 for the full control effect; potency is read from the fitted curve at half-maximal effect.

SMILES	hNpr1 antagonist	HEK293 tox	FLuc inh	NIH3T3 tox	GPT2 inhibitor
Cc1ccsc1-c1[nH]nc2ncc(-c3ccccc3F)nc12	-5%[70.6 µM]	71µM*	i	?	-5%[88.5 µM]
CN(Cc1ccccc1)C(=O)C[C@@H]1CCNC[C@@H]1Cc1cc(CN(C)c2ccccc2)on1	-15%	?	i	79µM*	?
Cc1ccc(CN2CCCC(C(=O)N3CCN(c4ccccn4)CC3)CCNC(=O)CC2)s1 (centres undefined)	-14%	?	i	-13%	-5%
CC(=O)N1CCN(c2cc(-c3noc([C@@H]4CCCN4Cc4ccc(N(C)C)cc4)n3)ccn2)CC1	-1%	18µM*	i	-30%	-2%
CN(C)Cc1ccc(C2CCCN2Cc2cccc3nonc23)cc1 (centres undefined)	5%	?	i	-14%	-8%
COCCNC(=O)c1cc(-c2ccccc2F)cc2c1OCCN2Cc1cccnc1	-18%[70.6 µM]	?	i	89µM*	2%[88.5 µM]
O=C(NC1CCN(c2cc(-c3ccc(Cl)cc3)[nH]n2)C1)c1ccccc1Br (centres undefined)	?	28µM*	i	35µM*	-27%
Cc1ccc(-n2cc(CN(C)C(C)C(=O)N(C)C)c(-c3cccc(C)c3)n2)cc1 (centres undefined)	7%	?	i	?	5%
Cc1cc(C)cc(NC(=O)c2cc3n(n2)CC(c2ccc4c(c2)OCO4)OC3)c1 (centres undefined)	-19%	89µM*	i	?	i
O=C(c1ccccc1F)N1CCC2(CC1)NCCc1c2[nH]c2ccccc12	3%	79µM*	i	-6%	i
COc1cccc(CN2CCCN(S(=O)(=O)c3ccccc3)CCC(=O)NCC2)n1	0%	-8%	i	-16%	i
COc1ccc2c(c1)CN(Cc1ccccc1Cl)CC[C@H]1COC(=O)N21	-20%[70.6 µM]	-21%[172 µM]	i	-4%[138 µM]	i
Cc1cc(C)cc(-c2ccc(CN3CCCC3C(=O)NCc3ccc4c(c3)OCO4)cc2)c1 (centres undefined)	/	50µM*	/	35µM*	4%
COc1ccccc1N1CCN(C(=O)Cn2c(C)cc3nc4n(c(=O)c32)CCCCC4)CC1	-2%	?	i	28µM*	0%
CNC(=O)CCn1ncc2cc(OCc3ccccc3-c3cccc(CO)c3)ccc21	?	79µM*	16µM*	?	-12%[88.5 µM]
N#Cc1ccc(CN2CC[C@@H]3C(=O)NCCCCCCN(Cc4ccncc4)[C@@H]3C2)cc1	1%	-11%	i	-28%	-1%
CC(C)(C)C(=O)N1CCCC(C(=O)N2CCCC(c3nc4ncccc4[nH]3)C2)C1 (centres undefined)	/	?	/	-17%	?
O=C(c1cc2ccccc2[nH]1)N1CCNc2cnc(Nc3ccccc3)nc2C1	?	79µM*	?	?	-19%[88.5 µM]
CN1CCOc2c(C(=O)NCCc3ccccc3)cc(N3CCOCC3)cc21	0%[70.6 µM]	?	i	-26%[138 µM]	?
Cc1ccccc1Nc1cc2c(nc1-c1ccccc1)nc(C(=O)NCCN(C)C)n2C	2%[70.6 µM]	40µM*	i	32µM*	?
CCn1ncc(N2CCCC(CC(=O)Nc3cc(OC)cc(OC)c3)C2)cc1=O (centres undefined)	4%	-1%	i	40µM*	i
Cc1cc(C)cc(NC(=O)C2CCN(C(=O)c3ncn4c3COC(c3ccc(F)cc3)C4)CC2)c1 (centres undefined)	-3%	5%	?	1%	-13%
Cc1cccc(NC(=O)Cn2c(N3CCC(C)CC3)nc(C)cc2=O)c1	?	?	i	?	i
COc1ccc(NC(=O)Cn2cccc2-c2nc(-c3ccc(F)cc3)no2)cc1	-3%	?	i	?	5%
Cc1nn2c(c1-c1cccnc1N1CCOCC1)N(C(=O)c1cc3ccccc3n1C)CCC2	5%	-11%	i	?	-15%
SMILES	hNpr1 antagonist	HEK293 tox	FLuc inh	NIH3T3 tox	GPT2 inhibitor
Cn1cnc2cc(-c3cccc(C(F)(F)F)c3)cc(C(=O)NCc3cccnc3)c21	-6%[70.6 µM]	100µM*	i	?	0%[88.5 µM]
COc1cc(C)c2c(c1C)C[C@H](C(C)C(=O)NCc1ccco1)CC2 (some centres undefined)	-3%[70.6 µM]	?	i	?	i
O=C(NCc1ccccn1)C1CCN(C(=O)c2ncn3c2COC(c2ccc(Cl)cc2)C3)CC1 (centres undefined)	1%	-10%	32µM*	4%	-10%
CCOC(=O)N1CCC(Oc2cnc3c(ccn3-c3cncnc3)c2)CC1	-8%[70.6 µM]	-23%[172 µM]	i	10µM*	2%[88.5 µM]
CC1Oc2ccc(NC(=O)c3cccs3)cc2CN(Cc2ccccc2)C1=O (centres undefined)	-13%	25µM*	i	?	i
COc1ccccc1CN1CC[C@H](c2nc3ccc(C(F)(F)F)cc3[nH]2)C1	1%[70.6 µM]	32µM*	i	28µM*	?
O=C(C1CCN(c2nc3ncccc3o2)CC1)N1CCCC1	/	i	/	i	i
COc1ccc(-c2nn(-c3ccccc3)cc2CN2CCCC(C)(O)C2)c(F)c1 (centres undefined)	0%	89µM*	i	?	i[11.5 µM]
CCc1noc(-c2cccn3c(CNC(=O)Cc4ccc(Cl)cc4)nnc23)n1	-10%	?	i	-28%	4%
O=C(NC1CCCCC1)c1ccc2nnc(CC3CC3)n2c1	/	-14%[172 µM]	/	-25%[138 µM]	i
CC(NC(=O)c1csc2nc(-c3cccc(C(F)(F)F)c3)cn12)c1ccncn1 (centres undefined)	0%	?	40µM*	?	-20%
COc1cccc(-c2noc(CC3CCN(C(=O)c4cc(OC)c(OC)c(OC)c4)CC3)n2)c1	-18%	45µM*	i	?	-2%
NC(=O)c1cccc2[nH]c([C@H]3CCN(Cc4cccc(Cl)c4)C3)nc12	?	56µM*	i	?	i
COCc1ccc2c(c1)c(OC(C)(C)C(=O)NC(C)C)nn2Cc1cccc(OC)c1	1%[70.6 µM]	?	i	?	-5%[88.5 µM]
N#Cc1ccc(C(=O)N2CCC3(CC2)NC(=O)N(Cc2ccc(Cl)cc2)C3=O)cc1	?	?	i	16µM*	i
CCOc1ccc(NC(=O)[C@@H]2C[C@@H](O)CN2C2CCN(C(=O)c3cccc(OC)c3)CC2)cc1	-6%	-17%	i	-16%	5%
COCc1ccc2c(c1)c(OC(C)(C)C(=O)NCC1CCOCC1)nn2Cc1cccnc1	5%	i	i	40µM*	-30%
